# Source: PubChem BioAssay (NCATS)
# Records with an inconclusive call do not appear. A number with no mark means an inactive call. Activity calls are given as the source filed them. Calls come from the whole dose curve; as a rule, active = well fitted inhibition curve with a large enough effect; inconclusive = small, poorly fitted or top-dose-only effect; inactive = flat fitted curve, though single readings scatter.
# System: MCC-26
# Experiment: qHTS assay to identify novel small-molecules to repurpose for Merkel cell carcinoma treatment (AID 1296009); note: nearly all actives have a fitted effect of over 60% in size
# Details: MCC and control cell lines, CellTiter-Glo viability, 72 h; series mostly up to 46 µM; activity change, negative = cytotoxicity: at the top concentration
# Source text: MCC is a rare and aggressive neuroendocrine skin cancer with limited treatment options. Approximately 80% of MCCs have the Merkel cell polyomavirus (MCPyV) DNA integrated into the host genome (virus-positive: VP-MCC) and viral oncogenes drive oncogenesis. The remaining MCCs are virus-negative (VN-MCC) and are caused by UV mutagenesis. To identify novel treatments for VP-MCC and/or VN-MCC we screened three VP-MCC cell lines (WAGA, MKL-1, MKL-2), three VN-MCC cell lines (MCC-13, MCC-26, UISO), and four immortalized, non-transformed control cell lines (HaCaT, HEK293T, CRL7250, NIH-3T3) against ~2,400 compounds in the NCGC Pharmaceutical Collection (NPC) and ~1,900 compounds in the Mechanism Interrogation PlatE (MiPE). Using cell viability as a readout (CellTiter-Glo assay) we found both overlapping and distinct drugs that can be repurposed for the treatment of VP-MCC and VN-MCC.
# A high-throughput screen was conducted in 1536-well white flat bottom plates (Corning) on a Kalypsys robotic system. Cell lines WAGA, MKL-1, MKL-2, MCC-13, MCC-26, UISO, HaCaT, HEK293T, CRL7250, and NIH-3T3 were screened against 2 small molecule annotated drug libraries NPC and MIPE in dose response (8 and 11 pt. respectively) measuring cell viability after 72 hours of incubation. […] A 1,536 pintool (Kalypsys) was used to transfer 23 nL of compound in DMSO to the 1,536-well assay plates. After 72 hr incubation at 37 degree celsius, 2.5 uL of CellTiter-Glo (Promega) was dispensed into each well using a BiorapTR. Plates were incubated at room temperature for 10 min, transferred to a ViewLux (PerkinElmer) and the luminescence was recorded using an exposure time of 2 seconds. Relative luminescence units (RLUs) were normalized to in-plate controls (no cells as a positive (cytotoxicity) control, DMSO as negative control) and the normalized data was processed using NCATS in-house software.
# % is set by controls: 0 for no effect and ±100 for the full control effect; potency is the fitted concentration of half-maximal effect.
Structure (SMILES),"activity change, negative = cytotoxicity",Potency
CC[C@H]1OC(=O)[C@H](C)[C@@H](O[C@H]2C[C@@](C)(OC)[C@@H](O)[C@H](C)O2)[C@H](C)[C@@H](O[C@@H]2O[C@H](C)C[C@H](N(C)C)[C@@H]2O)[C@](C)(O)C[C@@H](C)CN(C)[C@H](C)[C@@H](O)[C@]1(C)O,-9.67%,–
CC(C)(C)C(=O)Oc1ccc2c(c1)nc(NC(=O)c1cccc([N+](=O)[O-])c1)n2CCCO,-1.93%,–
O=C(NCc1ccncc1)C12C[C@H]3C[C@@H](C1)CC(c1ccc(Cl)cc1)(C3)C2,-18.9%,–
CCCCCN(C)CCC(O)(P(=O)(O)O)P(=O)(O)O,0.0762%,–
CCn1c(C(=O)N(C2CC2)C2CC2)cc2c3c(ncn3C)c(Nc3cc(C)n(C)n3)nc21,-19.3%,–
CC(C)(C)NC(=O)Nc1cccc(Nc2ncc(F)c(NC(C)(C)CO)n2)c1,-9.29%,–
CN(C)c1cc(NC(=O)CNC(C)(C)C)c(O)c2c1C[C@@H]1C[C@H]3[C@H](N(C)C)C(=O)C(C(N)=O)=C(O)[C@@]3(O)C(=O)C1=C2O,3.39%,–
CC(=O)N[C@@H](CS)C(=O)O,13%,–
CC(C)(C)c1ccc(C(O)CCCN2CCC(C(O)(c3ccccc3)c3ccccc3)CC2)cc1 (stereo not given),4.63%,–
C[N+]1(C)[C@@H]2CC(OC(=O)[C@H](CO)c3ccccc3)C[C@H]1[C@H]1O[C@@H]12 (stereo not given in full),0.426%,–
CC1CCC(C(=O)N(c2cc(C#CC(C)(C)C)sc2C(=O)O)C2CCC(O)CC2)CC1 (stereo not given),-6.22%,–
CC(=O)c1ccc(S(=O)(=O)NC(=O)NC2CCCCC2)cc1,7.5%,–
CC(=Cc1ccccc1)C=C1SC(=S)N(CC(=O)O)C1=O,-9.68%,–
Oc1ccc(C2CCN(c3ccnc4ccccc34)CC2)cc1O,-12.1%,–
Cc1ccc(C(C)(O)c2nc3ccccc3s2)c(C)c1 (stereo not given),1.38%,–
NC(=O)[C@@H](CCC(F)(F)F)N(Cc1ccc(-c2ncon2)cc1F)S(=O)(=O)c1ccc(Cl)cc1,-15%,–
CN1C[C@H]2c3ccccc3Oc3ccc(Cl)cc3[C@@H]2C1,–,inactive
Nc1ncnc2c1nc(Cl)n2[C@@H]1O[C@H](CO)[C@@H](O)[C@@H]1O,-2.41%,–
O=C(O)c1cc(O)c2c(c1)C(=O)c1cccc(O)c1C2=O,-5.94% [at 92.7 µM],–
CNC(=O)c1ccccc1Sc1ccc2c(C=Cc3ccccn3)n[nH]c2c1,-18.5%,–

Structure (SMILES),"activity change, negative = cytotoxicity",Potency
CCC(CC)[C@H](NC(C)=O)[C@@H]1[C@H](O)[C@@H](C(=O)O)C[C@@H]1N=C(N)N,-17.2%,–
COc1ccc(C2CC(c3ccccc3)=NN2c2ccc(S(N)(=O)=O)cc2)cc1 (stereo not given),-6.53%,–
COC(=O)N[C@H](C(=O)N1CCC[C@@H]1c1ncc(-c2ccc(-c3ccc(-c4cnc([C@@H]5CCCN5C(=O)[C@@H](NC(=O)OC)C(C)C)[nH]4)cc3)cc2)[nH]1)C(C)C,-7.17%,–
COc1cc(N2CCC(N3CCN(C)CC3)CC2)ccc1Nc1ncnc(Nc2ccccc2S(=O)(=O)C(C)C)n1,–,11.8 µM (active)
CC(=O)CCCCn1c(=O)c2c(ncn2C)n(C)c1=O,9.33%,–
CN1[C@@H]2CCC[C@@H]1CC(NC(=O)c1nn(C)c3ccccc13)C2 (stereo not given in full),7.48%,–
N#CC1(c2ccc(NC(=O)c3cccnc3NCc3ccncc3)cc2)CCCC1,-9.32%,–
CC(=O)N(C)C1(c2ccccc2)CCN(CCC[C@]2(c3ccc(Cl)c(Cl)c3)CCCN(C(=O)c3ccccc3)C2)CC1,-6.58%,–
COc1ccc2cccc(CCNC(C)=O)c2c1,-3.78%,–
COc1cc(Nc2ncc(F)c(Nc3ccc4c(n3)NC(=O)C(C)(C)O4)n2)cc(OC)c1OC,4.04%,–
OC[C@@H](O)[C@H](O)[C@H](O)[C@@H](O)CO,–,inactive
O=C(O)Cc1cccc2ccccc12,–,inactive
CN(C)Cc1ccc(-c2nc3cccc4c3n2CCNC4=O)cc1,2.92%,–
CCOC1OC(=O)C[C@H]1NC(=O)[C@@H]1CCCN1C(=O)[C@@H](NC(=O)c1ccc(N)c(Cl)c1)C(C)(C)C (stereo not given in full),1.43%,–
CO[C@H]1C[C@@H]2CC[C@@H](C)[C@@](O)(O2)C(=O)C(=O)N2CCCC[C@@H]2C(=O)O[C@H]([C@@H](C)C[C@@H]2CC[C@H](O)[C@H](OC)C2)CC(=O)[C@H](C)C=C(C)[C@@H](O)[C@@H](OC)C(=O)[C@H](C)C[C@H](C)C=CC=CC=C1C,-0.0546%,–
C[C@H](NC(=O)C(=O)Nc1ccccc1C(C)(C)C)C(=O)N[C@@H](CC(=O)O)C(=O)COc1c(F)c(F)cc(F)c1F,-17.3%,–
CCCNC(=O)NS(=O)(=O)c1ccc(Cl)cc1,8.53%,–
COc1ncc(-c2ccc3nccc(-c4ccnnc4)c3c2)cc1NS(=O)(=O)c1ccc(F)cc1F,–,0.372 µM (active)
c1ccc2c(-c3cnn4cc(-c5ccc(N6CCNCC6)cc5)cnc34)ccnc2c1,–,8.33 µM (active)
CC(=O)O[C@]1(C(C)=O)CC[C@@H]2[C@@H]3C[C@H](C)C4=CC(=O)CC[C@]4(C)[C@H]3CC[C@@]21C,-15.3%,–
